Broadly, the inhibition is the change of the read-out against control, counted positive when it falls.

Holding throughout (assay type): functional
For assay [1], the target named is Solute carrier family 2, facilitated glucose transporter member 1 (Homo sapiens) (UniProt P11166). The assay can be described thus: ST_JUDE_LEISH: Cytotoxicity at 2uM final concentration against transgenic Leishmania Mexicana promastigotes LmGLUT1 that are glucose transport deficient and complemented with the human glucose transporter GLUT1. Activity is measured by DNA content using SYBR green in vitro.

Assay [2] has as its target Hexose transporter 1 (Plasmodium falciparum) (UniProt O97467). The assay can be described thus: ST_JUDE_LEISH: Cytotoxicity at 2uM final concentration against transgenic Leishmania Mexicana promastigotes LmPfHT that are glucose transport deficient and complemented with the Plasmodium falciparum hexose transporter. Activity is measured by DNA content using SYBR green in vitro.

Assay [3] has as its target Glucose transporter (Leishmania mexicana) (UniProt O61059). Briefly: ST_JUDE_LEISH: Cytotoxicity at 2uM final concentration against transgenic Leishmania Mexicana promastigotes LmGT2 that are glucose transport deficient and complemented with the L. Mexicana glucose transporter 2. Activity is measured by DNA content using SYBR green in vitro.

Solute carrier family 2, facilitated glucose transporter member 1 (Homo sapiens), sequence (P11166 whole entry): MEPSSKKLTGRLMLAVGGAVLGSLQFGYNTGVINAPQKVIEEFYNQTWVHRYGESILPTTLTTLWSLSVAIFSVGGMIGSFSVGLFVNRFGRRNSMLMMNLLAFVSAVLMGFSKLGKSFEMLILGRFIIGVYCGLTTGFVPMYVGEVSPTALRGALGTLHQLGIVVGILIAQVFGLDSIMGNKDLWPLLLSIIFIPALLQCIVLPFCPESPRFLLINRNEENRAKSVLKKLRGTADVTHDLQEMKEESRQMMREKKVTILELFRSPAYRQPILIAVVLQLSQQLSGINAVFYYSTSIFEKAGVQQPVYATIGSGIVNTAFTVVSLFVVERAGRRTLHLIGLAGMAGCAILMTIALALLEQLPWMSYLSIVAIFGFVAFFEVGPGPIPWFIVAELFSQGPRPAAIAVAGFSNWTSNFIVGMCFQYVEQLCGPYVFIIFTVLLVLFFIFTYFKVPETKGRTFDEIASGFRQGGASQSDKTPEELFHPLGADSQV

In the case of `O=C(NC1CCN(Cc2ccc(F)cc2)CC1)c1ccc(-c2cccc(C(F)(F)F)c2)s1`, the inhibition turned out to be 9.61% in assay [1], 9.88% in assay [2] and 1.44% in assay [3].
With `COc1cccc2[nH]c(NCCCNCc3cc(Br)cc(Br)c3)nc12`, the inhibition in assay [1] came to 3.51%; in assay [2] it was 1.26%; in assay [3] it was 2.63%.
For the molecule `Oc1ccc(CN2Cc3ccccc3OC3(CCN(Cc4c[nH]c5cnccc45)CC3)C2)cc1`, the inhibition is -0.29% in assay [1], -0.21% in assay [2] and -3.09% in assay [3].
Turning to `COc1ccc2nccc([C@@H](O)CN3CCC(NC(=O)C(c4cc5ccccc5o4)N4CCC(Cc5ccccc5)CC4)CC3)c2c1` (stereo partly specified), the results for the inhibition in assay [1], in assay [2] and in assay [3] were 5.02%, 3.03% and 2.23%, respectively.
For the molecule `CN1CCCc2ccc(NC(=O)Nc3ccc(-c4ccccc4)cc3)cc2C1`, the results for the inhibition in assay [1], in assay [2] and in assay [3] were -3.44%, 0.82% and -0.14%, respectively.
For `Cn1nccc1C(=O)NCCNCc1cccc(-c2ccc(-c3nc4cc(C(F)(F)F)ccc4[nH]3)cc2)c1`, the figures for the inhibition in assay [1], in assay [2] and in assay [3] were -3.3%, -1.43% and -2.04%, respectively.
As to `CCCCc1ccc(NC(=O)Nc2cccc(CCNCc3ccccc3)c2)cc1`, the figures for the inhibition in assay [1], in assay [2] and in assay [3] were 11.8%, 11.4% and 10.2%, respectively.
For the molecule `Oc1cc(Nc2ccnc3ccc(I)cc23)c(F)cc1Cl`, the results for the inhibition in assay [1], in assay [2] and in assay [3] were 0.49%, 1.05% and -1.45%, respectively.
As to `CCc1cc2c(N)nc(N)nc2nc1-c1ccccc1`, the inhibition in assay [1] stood at 4.22%; in assay [2] it was 3.93%; in assay [3] it was 0.81%.
For the molecule `CCCCc1ccccc1NS(=O)(=O)c1ccc(OC)c(N2CCNCC2)c1`, the inhibition in assay [1] is -0.96%; in assay [2], -3.65%; in assay [3], -2.27%.
Regarding `CS(=O)(=O)Nc1ccc(-c2ccc3ccnc(N)c3c2)cc1`, the results for the inhibition in assay [1], in assay [2] and in assay [3] were 7.57%, 7.12% and 6.67%, respectively.
For the molecule `COc1ccc(OC)c(C=NNc2nc3ccccc3[nH]2)c1`, the figures for the inhibition in assay [1], in assay [2] and in assay [3] were 5.98%, 5.18% and 3.34%, respectively.
For `Cc1cnn(-c2cccc(C(=O)NC3CCC(CCN4CCc5ccc(C#N)cc5CC4)CC3)c2)c1` (stereo unspecified), in that order: 1.35%, 6.24% and -0.22%.
For `O=S(=O)(Nc1cccc(CCN2CCCCC2CCN2CCCC2)c1)c1cccc2ccccc12` (stereo unspecified), in that order: 1.15%, 2.49% and -0.21%.
For the molecule `OCC1CCN(Cc2ccc(-c3ccc(-c4nc5ccccc5[nH]4)cc3)cc2)CC1`, the inhibition in assay [1] is 6.11%; in assay [2], 5.06%; in assay [3], 5.45%.
As to `CC(C)Cn1cc(C2CCN(CCN3CCC(CNC(=O)c4ccc(NC(=O)c5ccc(Cl)cc5)cc4)CC3)CC2)c2ccccc21`, the inhibition in assay [1] was 7.85%; in assay [2], 7.36%; in assay [3], 4.99%.
Turning to `O=c1ccccn1CCCC1CCCCN1` (stereo unspecified), the results for the inhibition in assay [1], in assay [2] and in assay [3] were 12.2%, 12.2% and 13.5%, respectively.

Source of the values: ChEMBL document CHEMBL3433997, “St. Jude Leishmania screening dataset” (2016).
